Reference: PubChem BioAssay (NCI)
This is part of a sample that, as a whole, favours compounds with a hit. Of some 83,000 tested, about 20% had one in any assay.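 Single-concentration screen, 48 h exposure, 96-well plates. Endpoint: percent growth. Below 10 = active.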 Calls of active or inactive are those of the source.

Tests used:
Experiment in all cases: NCI-60 one-dose screen, 48 h (100 = growth as untreated, 0 = no growth, -100 = all killed)
Conditions in all cases: 10 µM unless noted
NCI-H23 lung = tested on: NCI-H23 lung
NCI-H226 lung = tested on: NCI-H226 lung
NCI-H322M lung = tested on: NCI-H322M lung
HOP-62 NSCLC = tested on: HOP-62 NSCLC
NCI-H460 lung = tested on: NCI-H460 lung
HOP-92 NSCLC = tested on: HOP-92 NSCLC
NCI-H522 lung = tested on: NCI-H522 lung
A549/ATCC NSCLC = tested on: A549/ATCC NSCLC
786-0 renal = tested on: 786-0 renal
COLO 205 colon = tested on: COLO 205 colon
DU-145 prostate = tested on: DU-145 prostate
K-562 leukemia = tested on: K-562 leukemia
MALME-3M melanoma = tested on: MALME-3M melanoma
MDA-MB-231 breast = tested on: MDA-MB-231 breast
RXF 393 renal = tested on: RXF 393 renal
SF-268 CNS = tested on: SF-268 CNS
SF-295 CNS = tested on: SF-295 CNS
SF-539 CNS = tested on: SF-539 CNS
M14 melanoma = tested on: M14 melanoma
UACC-257 melanoma = tested on: UACC-257 melanoma

Measured: growth

COc1cccc(-c2nn(-c3ccccc3)cc2-c2ccnc(NCCCNS(=O)(=O)c3cccc(F)c3)c2)c1
active: HOP-92 NSCLC 6.39% | NCI-H522 lung 9.36% | K-562 leukemia 6.28% | MDA-MB-231 breast 5.9% | SF-295 CNS 7.99%
inactive: NCI-H23 lung 30.2% | NCI-H226 lung 21.7% | NCI-H322M lung 53.9% | HOP-62 NSCLC 54.1% | NCI-H460 lung 24.5% | A549/ATCC NSCLC 27.4% | 786-0 renal 31.6% | COLO 205 colon 11.9% | DU-145 prostate 53.6% | MALME-3M melanoma 35.1% | RXF 393 renal 15.8% | SF-268 CNS 46.8% | SF-539 CNS 51.9% | M14 melanoma 21%

CNC(=O)c1cc(Oc2ccc3nc(NC(=O)Nc4ccc(Cl)cc4)sc3c2)ccn1
active: HOP-62 NSCLC 6.54%
inactive: NCI-H23 lung 69% | NCI-H226 lung 67.9% | NCI-H322M lung 66.8% | NCI-H460 lung 64.4% | HOP-92 NSCLC 63.3% | NCI-H522 lung 78% | A549/ATCC NSCLC 44.1% | 786-0 renal 75.3% | COLO 205 colon 79.4% | DU-145 prostate 53.2% | K-562 leukemia 65.6% | MALME-3M melanoma 17.7% | MDA-MB-231 breast 34.4% | RXF 393 renal 50.8% | SF-268 CNS 56.2% | SF-295 CNS 66.3% | SF-539 CNS 83.5% | M14 melanoma 63%

COc1cccc(-c2nn(-c3ccccc3)cc2-c2ccnc(NCCNS(=O)(=O)c3ccccc3)c2)c1
inactive: NCI-H23 lung 39.5% | NCI-H226 lung 41.2% | NCI-H322M lung 62.8% | HOP-62 NSCLC 58.6% | NCI-H460 lung 28.6% | HOP-92 NSCLC 19.4% | A549/ATCC NSCLC 34.4% | 786-0 renal 42.7% | COLO 205 colon 10.6% | DU-145 prostate 57.5% | MALME-3M melanoma 69.1% | MDA-MB-231 breast 18.4% | RXF 393 renal 63.7% | SF-268 CNS 50% | SF-295 CNS 20.6% | SF-539 CNS 57.1% | M14 melanoma 29.8%
active: NCI-H522 lung 9.95% | K-562 leukemia 6.57%

COc1cc2c3c(c4c5ccccc5[nH]c4c2c(OC)c1OC)C(=O)N(O)C3=O
inactive: NCI-H23 lung 54.9% | NCI-H226 lung 42.6% | NCI-H322M lung 37.4% | HOP-62 NSCLC 38% | NCI-H460 lung 26.9% | HOP-92 NSCLC 78.4% | NCI-H522 lung 45.7% | A549/ATCC NSCLC 60.3% | 786-0 renal 69.6% | COLO 205 colon 61.1% | DU-145 prostate 71.7% | K-562 leukemia 20.8% | MALME-3M melanoma 78.5% | MDA-MB-231 breast 44.2% | RXF 393 renal 52.2% | SF-268 CNS 49.3% | SF-295 CNS 47.8% | SF-539 CNS 30.9% | M14 melanoma 37.5%

N#Cc1cnc2cc(OC[C@@H](O)CO)c(NC(=O)C3CCCC3)cc2c1Nc1ccc(OCc2cccc(F)c2)c(Cl)c1
inactive: NCI-H23 lung 13.6% | NCI-H226 lung 38.5% | NCI-H322M lung 35.7% | A549/ATCC NSCLC 47.9% | 786-0 renal 43.6% | COLO 205 colon 49.6% | SF-268 CNS 23.1%
active: HOP-62 NSCLC -51.9% | NCI-H460 lung 0.536% | HOP-92 NSCLC -37.2% | NCI-H522 lung -58.5% | DU-145 prostate -90.8% | K-562 leukemia 0.239% | MALME-3M melanoma -48.8% | MDA-MB-231 breast -58.5% | RXF 393 renal -62.6% | SF-295 CNS 1.06% | SF-539 CNS -32.5% | M14 melanoma -53%

NC(=O)NCC1CCCCC1
inactive: NCI-H23 lung 90.7% | NCI-H226 lung 102% | NCI-H322M lung 104% | HOP-62 NSCLC 112% | NCI-H460 lung 105% | HOP-92 NSCLC 114% | NCI-H522 lung 93.3% | A549/ATCC NSCLC 109% | 786-0 renal 101% | COLO 205 colon 111% | DU-145 prostate 104% | K-562 leukemia 102% | MALME-3M melanoma 99.3% | MDA-MB-231 breast 108% | RXF 393 renal 101% | SF-268 CNS 99.1% | SF-295 CNS 93.1% | SF-539 CNS 91.4% | M14 melanoma 104%

CN(C)CCCCC(C(=O)CBr)(c1ccccc1)c1ccccc1
active: HOP-92 NSCLC -12.2% | NCI-H522 lung -90% | 786-0 renal 5.16% | COLO 205 colon -76% | K-562 leukemia -7.09% | MALME-3M melanoma -55.9% | RXF 393 renal -51.5% | UACC-257 melanoma 6.07%
inactive: NCI-H23 lung 30.6% | NCI-H226 lung 86.1% | NCI-H322M lung 74.5% | HOP-62 NSCLC 51.8% | NCI-H460 lung 49.5% | A549/ATCC NSCLC 49.7% | DU-145 prostate 31% | MDA-MB-231 breast 38.1% | SF-268 CNS 48.7% | SF-295 CNS 43.7% | SF-539 CNS 20.2% | M14 melanoma 18.8%

O=S(=O)(NCCNc1cc(-c2cn(-c3ccccc3)nc2-c2cccc(O)c2)ccn1)c1cccc(F)c1
inactive: NCI-H23 lung 45.8% | NCI-H226 lung 55.3% | NCI-H322M lung 56.2% | HOP-62 NSCLC 56.7% | NCI-H460 lung 33.1% | HOP-92 NSCLC 51.1% | NCI-H522 lung 26.7% | A549/ATCC NSCLC 42.4% | 786-0 renal 16.8% | DU-145 prostate 63.5% | MALME-3M melanoma 64.9% | MDA-MB-231 breast 11.5% | RXF 393 renal 62.3% | SF-268 CNS 54.9% | SF-295 CNS 22.4% | SF-539 CNS 51.2% | M14 melanoma 31.8%
active: COLO 205 colon -4.68% | K-562 leukemia 7.94%

COC(=O)[C@]12CC[C@@H](C)[C@H](C)[C@@H]1C1=CC[C@@H]3[C@@]4(C)C[C@@H](OC(C)=O)[C@H](O)[C@@](C)(CO)[C@@H]4[C@H](O)C[C@@]3(C)[C@]1(C)CC2
active: NCI-H23 lung -82% | NCI-H226 lung -48.6% | NCI-H322M lung -93.2% | HOP-62 NSCLC -89.8% | NCI-H460 lung -72.6% | HOP-92 NSCLC -87.7% | NCI-H522 lung -90.3% | A549/ATCC NSCLC -88.3% | 786-0 renal -77.3% | COLO 205 colon -87.8% | DU-145 prostate -100% | K-562 leukemia -62.7% | MALME-3M melanoma -69.1% | MDA-MB-231 breast -62.3% | RXF 393 renal -88.9% | SF-268 CNS -84% | SF-295 CNS -92.2% | SF-539 CNS -90% | M14 melanoma -69.1%

COC(=O)[C@]12CC[C@@H](C)[C@H](C)[C@@H]1C1=CC[C@@H]3[C@@]4(C)CC(=O)[C@H](OC(=O)c5ccco5)[C@@]5(C)COC(=C45)C[C@@]3(C)[C@]1(C)CC2
active: NCI-H460 lung 9.59% | 786-0 renal 6.39% | COLO 205 colon -40.6%
inactive: NCI-H23 lung 33.5% | NCI-H226 lung 23.6% | NCI-H322M lung 53.7% | HOP-62 NSCLC 34.4% | HOP-92 NSCLC 60.6% | NCI-H522 lung 26.9% | A549/ATCC NSCLC 25% | DU-145 prostate 37.9% | K-562 leukemia 23.7% | MALME-3M melanoma 21.9% | MDA-MB-231 breast 40.4% | RXF 393 renal 44.5% | SF-268 CNS 40.7% | SF-295 CNS 35.6% | SF-539 CNS 39% | M14 melanoma 22.2%

C=C(C)[C@@H]1CC[C@]2(C(=O)N3CCN(C)CC3)CC[C@]3(C)[C@H](CC[C@@H]4[C@@]5(C)C/C(=C/c6ccc(C(F)(F)F)cc6)C(=O)C(C)(C)[C@@H]5CC[C@]43C)[C@@H]12
inactive: NCI-H23 lung 99.2% | NCI-H226 lung 101% | NCI-H322M lung 96.5% | HOP-62 NSCLC 96.6% | NCI-H460 lung 97.9% | HOP-92 NSCLC 78.1% | NCI-H522 lung 94.4% | A549/ATCC NSCLC 92.6% | 786-0 renal 90.3% | COLO 205 colon 105% | DU-145 prostate 104% | K-562 leukemia 72.9% | MALME-3M melanoma 90.8% | MDA-MB-231 breast 94.9% | RXF 393 renal 97.4% | SF-268 CNS 92.8% | SF-295 CNS 101% | SF-539 CNS 88.6% | UACC-257 melanoma 98.5% | M14 melanoma 94.8%

O=S(=O)(NCCCNc1cc(-c2cn(-c3ccccc3)nc2-c2cccc(O)c2)ccn1)c1ccc(F)cc1
active: 786-0 renal -4.8% | COLO 205 colon -66.1% | K-562 leukemia 3% | MDA-MB-231 breast -0.971% | SF-295 CNS 5.71%
inactive: NCI-H23 lung 44.4% | NCI-H226 lung 54.1% | NCI-H322M lung 51.2% | HOP-62 NSCLC 53.8% | NCI-H460 lung 24.9% | HOP-92 NSCLC 57.7% | NCI-H522 lung 37.6% | A549/ATCC NSCLC 38.8% | DU-145 prostate 59.5% | MALME-3M melanoma 35.9% | RXF 393 renal 39.7% | SF-268 CNS 44.5% | SF-539 CNS 38.8% | M14 melanoma 26.6%

Cn1cnc2c1c(=O)n(CCC(=O)Nc1ccc(F)cc1)c(=O)n2C
inactive: NCI-H23 lung 95.8% | NCI-H226 lung 106% | NCI-H322M lung 107% | HOP-62 NSCLC 100% | NCI-H460 lung 108% | HOP-92 NSCLC 96.4% | NCI-H522 lung 87.3% | A549/ATCC NSCLC 89.1% | 786-0 renal 94.8% | COLO 205 colon 104% | DU-145 prostate 103% | K-562 leukemia 108% | MALME-3M melanoma 97.1% | MDA-MB-231 breast 101% | RXF 393 renal 116% | SF-268 CNS 105% | SF-295 CNS 102% | SF-539 CNS 101% | M14 melanoma 101%

O=C1CCN2C(=O)Nc3ccccc3C2C1 (stereo not drawn)
inactive: NCI-H23 lung 101% | NCI-H226 lung 104% | NCI-H322M lung 95.8% | HOP-62 NSCLC 109% | NCI-H460 lung 100% | HOP-92 NSCLC 96.7% | NCI-H522 lung 100% | A549/ATCC NSCLC 101% | 786-0 renal 99.3% | COLO 205 colon 107% | DU-145 prostate 112% | K-562 leukemia 101% | MALME-3M melanoma 87.4% | MDA-MB-231 breast 93.5% | RXF 393 renal 112% | SF-268 CNS 110% | SF-295 CNS 97.5% | SF-539 CNS 95.5% | M14 melanoma 86.3%
